Assay outcomes: PubChem, several laboratories
CYP2C19 act = activators of human cytochrome P450 2C19; P33261; recombinant CYP2C19, luciferin-H EGE luminescence; hits give high values; 0 = fully inhibited enzyme, 1 = untreated enzyme; activation factor at 5 µM; 96,000 tested, under 10 active;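 active = activation factor of at least 2 at 5 µM in the primary screen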
CYP2C9 act = CYP2C9 (human) activation; activation factor at 5 µM; AID 1024; P11712; recombinant CYP2C9, luciferin-H conversion, luminescence; hits give high values; factor 1 = untreated enzyme, 0 = blocked; 96,000 compounds, 1.4% hits;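 active = activation factor of 2 or more for CYP2C9 at a 5 µM dose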
CYP2C9 inhib = blocks human cytochrome P450 2C9; inhibition, % at 5 µM; CYP2C9 Supersomes, luciferin-H conversion, luminescence; 96,000 compounds, 20% hits; AID 777;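 active = blocking of liver enzyme CYP2C9 beyond about 50% at 5 µM, limit read from the data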
CYP2C19 inh = blocks human cytochrome P450 2C19; P33261; CYP2C19 Supersomes, luciferin-H EGE luminescence, 30 min; inhibition, % at 5 µM; 96,000 compounds, 21% hits;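 active = CYP2C19 inhibition above a set limit at 5 µM in the primary screen, cut at about 50% in these data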
Cav32 inh = inhibitors of human Cav3.2 T-type calcium channel; O95180; 100,000 compounds, 4% hits; B-score at 10 µM; Cav3.2-expressing cells, Fluo-4 calcium fluorescence FDSS; hits give low values;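 active = single-dose well whose peak fluorescence ratio is a statistical outlier from its plate by either plate-standardised score or position-corrected B-score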
Of the large screens only hits and unclear results are named; the others gave an inactive call. An excerpt weighted towards active compounds, which were near 27% of everything screened.

Cn1c(=O)c2c(nc(SCc3cc4c(cc3Cl)OCO4)n2C)n(C)c1=O	none (no result: Cav32 inh)
Cn1c(=O)c2c(-c3ccccc3)n(N3CCOCC3)cc2n(C)c1=O	CYP2C9 inhib 55.0
COc1ccc(CCNc2oc(COc3ccccc3F)nc2C#N)cc1	CYP2C9 inhib 97, CYP2C19 inh 94, Cav32 inh -5.9
CCCCCOC(=O)Cn1c(=O)oc2ccccc21	CYP2C19 inh 89
COc1ccc(S(=O)(=O)N2CCCC(C(=O)NCc3ccncc3)C2)cc1 (stereo not drawn)	CYP2C9 inhib 99.0, CYP2C19 inh 99.4 (no result: Cav32 inh)
Cc1ccc(CNC(=O)c2cn(C3CCCCC3)c(=O)c3c2c2ccccc2n3C)o1	none
O=C(CN(Cc1ccc(F)cc1)C(=O)c1ccco1)NCc1ccc(F)cc1	CYP2C19 inh 83
CCOC(=O)Cc1c(C)nc2cc(-c3ccc(C(C)(C)C)cc3)[nH]n2c1=O	none
CCOC(=O)c1cnn(CCOC(=O)C(C)(C)C)c1NC(=O)C(C)(C)C	none
CC(C)CNS(=O)(=O)c1ccc(CCC(=O)O)cc1	none
O=C(NC(NC(=S)Nc1ccc(Cl)c(Cl)c1)C(Cl)(Cl)Cl)c1ccco1 (stereo not drawn)	CYP2C9 inhib 99.7, CYP2C19 inh 72.2
Cc1ccc(C2CC(c3cccs3)n3nc(N)nc3N2)cc1 (stereo not drawn)	CYP2C19 inh 50.8
CCN(CC)S(=O)(=O)c1ccc(NC(=O)c2ccccc2N(C)S(C)(=O)=O)cc1	CYP2C9 inhib 61
CCc1ccc(NS(=O)(=O)c2ccc(OC)c(C)c2)cc1	CYP2C9 inhib 80, CYP2C19 inh 78
C=CCNC(=O)c1onc(CCl)c1C(=O)OC	none
COc1ccc(Nc2nc(N)nc(CN3CCc4ccccc4C3)n2)cc1	CYP2C9 inhib 56
COCCCNC(=O)C1CCN(C(=O)Nc2ccc(Cl)cc2)CC1	none
COc1cccc2c(=O)n(CC(=O)Nc3ccc(F)cc3F)ccc12	CYP2C19 inh 56
COc1ccc2oc(-c3ccc(C)c(NC(=O)c4ccc(N5CCOCC5)c([N+](=O)[O-])c4)c3)nc2c1	none
O=C(COC(=O)c1c[nH]c(=O)[nH]c1=O)NCc1ccccc1	none
COc1ccc(Br)cc1C(=O)Nc1ccc(O)cc1	CYP2C9 act 3.1
COc1ccccc1OCC(=O)Nc1ccccc1C(=O)NCc1ccco1	none (no result: CYP2C19 act, CYP2C9 act, CYP2C9 inhib, CYP2C19 inh)
CCOc1cccc(OCCOCCN2CCCC2)c1	none
CCc1nn(C(C)C(=O)N2CCc3ccccc3C2)c(=O)c2cc3occc3n12 (stereo not drawn)	CYP2C9 inhib 60.7, CYP2C19 inh 93.9
CCCSc1nnc(-c2c[nH]c3ccccc23)n1CC	CYP2C19 inh 89
Cc1cc(=O)oc2cc(Oc3ccc([N+](=O)[O-])cc3C(F)(F)F)ccc12	none (no result: CYP2C19 act, CYP2C9 act, CYP2C9 inhib, CYP2C19 inh)
Cc1ccc([N+](=O)[O-])cc1-c1ccc2cccc(C)c2n1	none
O=C(Nc1ccc(F)cc1)c1ccc(-n2ccnc2)nc1	CYP2C9 inhib 96, CYP2C19 inh 100 (no result: Cav32 inh)
CO[C@@]1(NC(=O)CSCC#N)C(=O)N2C(C(=O)O)=C(CSc3nnnn3C)CS[C@@H]21	none (no result: CYP2C19 act, CYP2C9 act, CYP2C9 inhib, CYP2C19 inh)
CCCNC(=O)c1ccccc1NC(=O)c1ccc(CSc2ccccc2)cc1	CYP2C9 inhib 79, CYP2C19 inh 74
Cc1sc2ncn(CC(=O)NCCN3CCOCC3)c(=O)c2c1S(=O)(=O)N1CCC(C)CC1	none
O=C(COC(=O)CCc1nc2ccccc2s1)Nc1ccc(S(=O)(=O)N2CCOCC2)cc1	CYP2C9 inhib 75
O=C1c2ccccc2NC(c2ccc(F)cc2)N1Cc1ccco1 (stereo not drawn)	CYP2C9 inhib 68, CYP2C19 inh 53
COc1cc2c(cc1OC)C(=S)NC(C)(C)C2	none
COc1ccc(C2/C=C\CN(S(=O)(=O)c3cccc4cccnc34)CC(=O)N2Cc2ccc(F)cc2)cc1 (stereo not drawn)	none (no result: CYP2C19 act, CYP2C9 act, CYP2C9 inhib, CYP2C19 inh)
Cn1c(N)c(C(=O)CCl)c(=O)n(C)c1=O	none
